Measurements from PubChem BioAssay (EPA / NIEHS).
Active and inactive are the calls of the source. How the source made its calls: active means hit-call score of the fitted dose curve at least 0.9, where 1 is the maximum; inactive means score below 0.9.

assay: ATG_GATA_CIS: Attagene CIS-FACTORIAL HepG2 Assay for human GATA Binding Protein (AID 2282944); conditions: HepG2 GATA cis-element reporter, Attagene multiplex mRNA; actives raise or lower the signal
Experimental: ATG_CIS is a cell-based, multiplexed-readout assay that uses HepG2, a human liver cell line, with measurements taken at 24 hours after chemical dosing in a 24-well plate.ATG_GATA_CIS is one of 52 assay component(s) measured or calculated from the ATG_CIS assay. It is designed to make measurements of mRNA induction, a form of inducible reporter, as detected with fluorescence intensity signals by Reverse transcription polymerase chain reaction (RT-PCR) and Capillary electrophoresis technology.Data from the assay component ATG_GATA_CIS was analyzed into 1 assay endpoint. This assay endpoint, ATG_GATA_CIS, was analyzed with bidirectional fitting relative to DMSO as the negative control and baseline of activity. Using a type of inducible reporter, measures of mRNA for gain or loss-of-signal activity can be used to understand the reporter gene at the transcription factor-level as they relate to the gene GATA1. Furthermore, this assay endpoint can be referred to as a primary readout, because this assay has produced multiple assay endpoints where this one serves a reporter gene function. To generalize the intended target to other relatable targets, this assay endpoint is annotated to the dna binding intended target family, where the subfamily is GATA proteins.
Human liver HepG2 cells are transiently transfected with multiple reporter transcription units (MRTUs) in 6-well plates using FuGene 6 reagent (Roche; 3 ml FuGene/1 mg DNA). The MRTU constructs are regulated by a cis-regulating element (promoter). […] A major difference between the CIS and TRANS system is that in CIS activities of endogenous TFs are measured, whereas the TRANS assay evaluates changes in activities of exogenous, chimeric NR-Gal4 proteins. […] At the end of 24 hour incubation, total RNA was isolated using TriZol reagent (Invitrogen). The isolated RNA is then reverse-transcribed using oligo(dT) primer and Mo-MLV reverse transcriptase (Invitrogen) with DNAse I (Ambion) treatment for 30 min. The one-tenth of the produced cDNA was amplified by PCR using Taq DNA polymerase (Invitrogen) and two reporter sequence-specific primers. The PCR products were fluorescently labeled by primer extension with 6-arboxyfluorescein (6-FAM) 5'-labeled reporter sequence-specific primer (2 min at 95 C, 20 s at 68 C and 10 min at 72 C) and these products were digested with 5U of HpaI (New England Biolabs) for 2h at 37 C. The fragments were purified using Qiaquick PCR columns (Qiagen), analyzed on an ABI 3130xL genetic analyzer (Applied Biosystems) with peak positions identified by using a set of X-rhodamine (ROX)-labeled MapMarker1000 molecular weight standards (BioVentures). The raw capillary electrophoresis data was processed using Attagraph software (Attagene).

outcome, inactive:
CCCCCCCCCCCCCOS(=O)(=O)O
CN(C)c1ccc(O)c2c1C[C@H]1C[C@H]3[C@H](N(C)C)C(=O)C(C(N)=O)=C(O)[C@@]3(O)C(=O)C1=C2O
CC1(C)[C@H]2CC[C@]1(C)[C@H](O)C2
O=C[C@H](O)[C@H](O)[C@H](O)CO
O=C1C(c2[nH]c3ccc(S(=O)(=O)O)cc3c2O)=Nc2ccc(S(=O)(=O)O)cc21
C=CC(=O)OCCOCCOCC
CC1=CCC2C(C1)C2(C)C (stereo not given)
O=C(COc1ccc(Cl)cc1)N1CCN(Cc2ccc3c(c2)OCO3)CC1
OC1C(O)C(O)C(O)C(O)C1O (stereo not given)
NCCCCCCN
CCCCO
O=C(O)CN(CCN(CC(=O)O)CC(=O)O)CCN(CC(=O)O)CC(=O)O
CN(CCOc1ccc(CC2SC(=O)NC2=O)cc1)c1ccccn1 (stereo not given)
CC1CC(OC(=O)c2ccccc2O)CC(C)(C)C1 (stereo not given)
CCCCCCCCCCCCCCCC(=O)OC[C@H](O)[C@H]1OC(=O)C(O)=C1O
Nc1cc([N+](=O)[O-])ccc1O
COc1cc(C(C)(C)C)c(O)c(C(C)(C)C)c1
CC(=O)Nc1ccccc1O
O=C1NC(=O)c2ccccc21
OCC(CO)(CO)COCC(CO)(CO)CO
COC(=O)Cc1cccc2ccccc12
O=C(O)CCCCCCCC(=O)O
c1ccc2[nH]ccc2c1
CCN(CC)c1ccc(C(=C2C=CC(=[N+](CC)CC)C=C2)c2ccc(S(=O)(=O)O)cc2S(=O)(=O)[O-])cc1
O=c1cc(-c2ccccc2)oc2cc(O)cc(O)c12
C=O
CCCCNC(=O)NS(=O)(=O)c1ccc(C)cc1
OCCOCCOCCOCCO
COc1ccc(Nc2ccccc2)c(C)c1
O=C(O)c1ccc([N+](=O)[O-])cc1
CCn1c2ccccc2c2cc(N)ccc21
CC(=O)O[C@]1(C(C)=O)CC[C@H]2[C@@H]3C[C@H](C)C4=CC(=O)CC[C@]4(C)[C@H]3CC[C@@]21C
COc1ccc(Cl)cc1C
CCCC(=O)OCCC(C)CCC=C(C)C (stereo not given)
CC1(C)[C@@H]2CC[C@@]1(C)[C@H](O)C2
O=C(O)Cc1cccc2ccccc12
CCCCCCCCC
C[C@H]1C[C@@H]2[C@H]([C@@H](O)C[C@@]3(C)[C@H]2CC[C@]3(O)C(=O)CO)[C@@]2(C)C=CC(=O)C=C12
CCC(C(=O)NC(N)=O)c1ccccc1 (stereo not given)
CCOC(=S)SSC(=S)OCC
